According to PubChem BioAssay (NCI):
This is part of a sample that, as a whole, favours compounds with a hit. Of some 83,000 tested, about 20% had one in any assay.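 Negative percent growth values reflect cell death: -40 means 40% of the cells present at the start died, and -100 means all died.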 Values without a mark were called inactive. The source made the active and inactive calls. How the source made its calls: active means growth percent below 10; inactive means the rest.

Assays:
Test in all cases: NCI-60 one-dose screen, 48 h (100 = growth as untreated, 0 = no growth, -100 = all killed)
Conditions in all cases: 10 µM
K-562 leukemia = test system: K-562 leukemia
MALME-3M melanoma = test system: MALME-3M melanoma
MDA-MB-231 breast = test system: MDA-MB-231 breast
RXF 393 renal = test system: RXF 393 renal
SF-268 CNS = test system: SF-268 CNS
SF-295 CNS = test system: SF-295 CNS
SF-539 CNS = test system: SF-539 CNS
UACC-257 melanoma = test system: UACC-257 melanoma
M14 melanoma = test system: M14 melanoma
HCT-15 colon = test system: HCT-15 colon

Row | SMILES | growth (K-562 leukemia) | growth (MALME-3M melanoma) | growth (MDA-MB-231 breast) | growth (RXF 393 renal) | growth (SF-268 CNS) | growth (SF-295 CNS) | growth (SF-539 CNS) | growth (UACC-257 melanoma) | growth (M14 melanoma) | growth (HCT-15 colon)
1 | CCOC1(OCC)OC(c2ccccc2)=C(C#N)C(/C=C\c2ccccc2)C1(OCC)OCC (stereo not given) | 73.3% | 73.7% | 85.1% | 60.1% | 79.8% | 94.1% | 100% | 81% | 78% | 81.7%
2 | O=C(Nc1ccc(OS(=O)(=O)c2ccccc2)cc1)C12CC3CC(CC(C3)C1)C2 | 13% | 55.8% | 19.9% | 26.8% | 78.6% | 45.6% | 19.7% | 37.8% | 47.2% | 29.9%
3 | CC[C@H](C)C(=O)O[C@H]1CCC=C2C=C[C@H](C)C(CCC3C[C@@H](O)CC(=O)O3)[C@H]21 (stereo not given in full) | 71.5% | 89.1% | 2.32% (active) | 70.2% | 33.8% | 8.14% (active) | 85.8% | 75.2% | 61.7% | 55.8%
4 | CCCC#CCN(CC)CC | 103% | 111% | 109% | 112% | 111% | 80.2% | 99.6% | 93.6% | 108% | 99.6%
5 | COc1cc2cc3c(nc2cc1OC)CCN3Cc1ccc(NC(=O)c2ccc(Cl)c(C(F)(F)F)c2)cc1 | 94.7% | 68.8% | 85.4% | 94.5% | 102% | 92.8% | 81.1% | 86.6% | 104% | 95.8%
6 | O=c1[nH]c(-c2ccc(Cl)cc2)nc2sc3c(c12)CCCC3 | 69.5% | 108% | 97.8% | 89.1% | 50.7% | 32.9% | 72.1% | 103% | 68.2% | 81.1%
7 | CN(C)CCN1C(=O)c2cccc3cc(N)cc(c23)C1=O | 3.5% (active) | 17.4% | 57% | 18.3% | 37.8% | 21.1% | 33.4% | 5.64% (active) | 42% | 11.8%
8 | Cn1c([N+](=O)[O-])cnc1/C=C1\Oc2cc(Cl)ccc2C1=O | 35.8% | -56.7% (active) | -27.7% (active) | -66.8% (active) | -37.4% (active) | 38.5% | 28% | -42% (active) | -34.7% (active) | 3.55% (active)
9 | Cc1ccc(NC(=O)Nc2nc3ccccc3s2)cc1NC(=O)Nc1nc2ccccc2s1 | 83.8% | 90.6% | 82.4% | 94.7% | 91.5% | 101% | 74.6% | 10.5% | 90.3% | 72.9%
10 | COc1cc(Cl)cc(-c2nn(-c3cccc(NC(=O)Nc4ccc(Cl)c(C(F)(F)F)c4)c3)cc2-c2ccncc2)c1 | 8.93% (active) | -19.8% (active) | -30.8% (active) | -29.9% (active) | 22.9% | -7.48% (active) | -1.17% (active) | -25.9% (active) | 3.99% (active) | 7.28% (active)
11 | CS(=O)(=O)Nc1ccc(Nc2c3ccccc3nc3cc(N)ccc23)cc1 | 22.7% | -32.7% (active) | 85.8% | 64.2% | 13% | -23.3% (active) | 2.88% (active) | 0.44% (active) | 7.54% (active) | 73.6%
12 | CC/C(=C(/c1ccc(OCCN(C)C)cc1)c1ccc(OC(=O)CCC(=O)c2c(C)[nH]c(/C=C3\N=C(c4ccc[nH]4)C=C3OC)c2C)cc1)c1ccccc1 | 0.3% (active) | -9.96% (active) | -30% (active) | 15.2% | 31.2% | 33.5% | 49.7% | 45.5% | -66.6% (active) | 3.7% (active)
13 | CCCCCCN1C(=O)C2=C(c3ccc(Cl)cc3)Nc3c(c(C)nn3-c3ccccc3)C2c2ccccc21 (stereo not given) | 85.3% | 90.9% | 103% | 83.7% | 103% | 92.4% | 105% | 90.7% | 103% | 93.4%
14 | CCN(CC)CCSCCN(CC)CC | 100% | 106% | 118% | 104% | 106% | 101% | 97% | 97.6% | 111% | 97.9%
15 | O=C1/C(=C/c2ccc([N+](=O)[O-])o2)Oc2ccccc21 | 1.24% (active) | -40.6% (active) | -17.3% (active) | -74.9% (active) | -10.8% (active) | 79.2% | -40.7% (active) | -8.85% (active) | 13.8% | 1.63% (active)
16 | COc1cc2nc(Nc3cccc(C(=O)O)c3)nc(N)c2cc1OC | 108% | 111% | 86.8% | 106% | 95.3% | 96.4% | 97% | 97.5% | -45.1% (active) | 102%
17 | CS(=O)(=O)Nc1ccc(Nc2c3ccccc3nc3cc([N+](=O)[O-])ccc23)cc1 | 7.9% (active) | 22.6% | 50.9% | 34.5% | 11.6% | 4.34% (active) | 24.4% | 44.6% | 4.52% (active) | 6.81% (active)
18 | O=C1C(=O)c2ccccc2C(O)=C1CCCc1ccc(C2CCCCCC2)cc1 | 23.7% | 13.5% | 68.4% | 68.1% | 53.9% | -0.205% (active) | 37.9% | 44% | 49.3% | 25.2%
19 | COc1ccc([N+](=O)[O-])c(C(=O)O)c1 | 88.6% | 105% | 121% | 98.3% | 102% | 88.7% | 98.7% | 110% | 100% | 98.5%
20 | CCOCCOCCOCCOCCOCCOCCOCCOCCOCCO (tested in a mixture with another compound) | 4.03% (active) | 0.836% (active) | 10.5% | 37.3% | 21.8% | -29.2% (active) | -10.1% (active) | -7.19% (active) | 10.8% | 22.1%
21 | CC1=C(N2CCOCC2)C(N2CCOCC2)=C(C)C(=O)C1=O | 93% | 101% | 115% | 101% | 93.3% | 97.2% | 103% | 91.5% | 103% | 99.6%
22 | CCOC(=O)N1C/C(=C/c2ccc(OC)cc2)C(=O)/C(=C/c2ccc(OC)cc2)C1 | -2.17% (active) | 34.2% | 30.6% | -44.4% (active) | 38.2% | 24.5% | 39.4% | 42.9% | -40.8% (active) | 3.06% (active)
23 | CN(C)C(=S)N/N=C\C=N/NC(=S)N(C)C | 1.44% (active) | 58.5% | 37.3% | 55.4% | 84.6% | 68.8% | 84.6% | 33.4% | 47.9% | 31.5%
24 | Nc1nc(Nc2ccccc2)n[nH]1 | 98.6% | 98.5% | 105% | 104% | 112% | 98.1% | 94.2% | -7.13% (active) | 96.5% | 93.8%
25 | Nc1c(C(=O)Nc2ccccc2)sc2nc3c(cc12)CCCC3 | 13.6% | 52% | 56% | -24.3% (active) | 54.7% | 5.09% (active) | -3.86% (active) | 59.2% | 22.7% | 24.8%
26 | Cc1cc(=O)n2nnc3c4ccccc4ccc3n12 | 24.7% | 81.2% | 71.4% | 98% | 84% | 104% | 82.3% | 81.1% | 92.4% | 51.4%
27 | CCCCCCCCCCCCCCCCCCOCC(COCCOCC[N+]1(CCCCCC(=O)[O-])CCCC1)Oc1ncccn1 (stereo not given) | 19.8% | 82.9% | 51.9% | 28.3% | 32.6% | 26.9% | 36.8% | 45.5% | 30% | 56.3%
